Data on 10 molecules can be found in PubChem BioAssay (EPA / NIEHS).

Activity calls are given as the source filed them. How the source made its calls: active means hit-call score of the fitted dose curve at least 0.9, where 1 is the maximum; inactive means score below 0.9.

Read-out in the assay: Interleukin-1 alpha (IL1a), IL1A (gene 3552)
Description: BSK_BF4T_IL1a: BioMAP Diversity Plus: BF4T Assay for Interleukin-1 alpha (IL1a) Biomarker Activity (AID 2284264). The following applies: primary human bronchial epithelial cells with fibroblasts. As to the method:
BSK_BF4T is a cell-based, multiplexed-readout assay that uses bronchial epithelial cells and dermal fibroblasts, a human vascular primary cell, with measurements taken at 24 hours after chemical dosing in a microplate: 96-well plate.BSK_BF4T_IL1a is an assay component measured in the BSK_BF4T assay. It measures IL-1a antibody related to regulation of gene expression using ELISA technology.Data from the assay component BSK_BF4T_IL1a was analyzed at the endpoint, BSK_BF4T_IL1a, in the positive analysis fitting direction relative to DMSO as the negative control and baseline of activity. Using a type of binding reporter, gain or loss-of-signal activity can be used to understand protein changes. To generalize the intended target to other relatable targets, this assay endpoint is annotated to the 'cytokine' intended target family, where the subfamily is 'interleukins'.
The levels of cell surface (or secreted, indicated by the prefix "s") biomarker endpoints were measured by ELISA. Overt cytotoxicity to cells in confluent adherent cultures (all systems other than the BT system) was assessed by measuring total protein levels using sulforhodamine B (SRB) staining in parallel cultures at the time of biomarker measurements, indicated as SRB endpoints. For proliferation assays for adherent cell types, individual cell types are cultured at sub-confluence and relative cell numbers quantified by SRB staining at time points optimized for each system (48 h: 3C and CASM3C systems; 72 h: BT and HDF3CGF systems; 96 h: SAg system). SRB was performed by staining cells with 0.1% SRB after fixation with 10% TCA and reading wells at 560 nm.Viability and proliferation of PBMC (T cells) was quantified by Alamar Blue reduction for the SAg and BT systems. For PBMC viability (referred to as PBMC Cytotoxicity within the assay endpoint names), cells were plated (75,000/well in a 96-well plate) and then chemical samples added for 1 h before addition of activators, SEB and TSST-1 (20 ng/mL final concentration each). Cells were incubated for 90 h. Then, Alamar Blue (20 uL/well) (Invitrogen, Cat DAL1100) was added for 6 h, and the plates were read with a fluorescence microplate reader at 546/580 nm (excitation/emission). For PBMC proliferation, cells were plated and activated as above but incubated for only 16 h prior to addition of Alamar Blue. Plates were read after 6 h.
For `FC(F)(F)C(F)(F)C(F)(F)C(F)(F)C(F)(F)C(F)(F)I`, the result was inactive.
The entry for `O=S(=O)(O)CCC(F)(F)C(F)(F)C(F)(F)C(F)(F)C(F)(F)C(F)(F)F` is “inactive”; for `C[Si](C)(C)C(F)(F)C(F)(F)C(F)(F)F` it is “inactive”; for `NCC(F)(F)C(F)(F)C(F)(F)C(F)(F)F` it is “inactive”.
Take `OCCC(F)(F)C(F)(F)C(F)(F)C(F)(F)F`: the outcome was inactive.
For the molecule `FC(F)=C(F)C(F)(F)C(F)(F)C(F)(F)C(F)(F)C(F)(F)C(F)(F)F`, the outcome was inactive.
Under `O=C(Cl)C(F)(F)C(F)(F)C(F)(F)C(=O)Cl` stands “inactive”; under `OC(O)(C(F)C(O)(O)C(F)(F)F)C(F)(F)F`, “inactive”.
For the molecule `FC(F)C(F)(F)COCC1CO1` (stereo not given), the result was inactive.
Consider `FC(F)(F)COC(OCC(F)(F)F)OCC(F)(F)F`, for which the outcome was inactive.
